# Bioassay records (PubChem)
# The list is not random: actives were taken first. Their share in the collection is about 7.4%.
# FLuc counter: counter-screen for miR-21 project: firefly luciferase inhibitors or activators. P08659. purified FLuc, Km substrates, luminescence inhibition. Potency, µM (top dose mostly 57.5 µM), inactives show at the highest dose activity change, negative = inhibition, usual class: inhibitors. 360,000 compounds, 6.9% hits. AID 588342;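 further: plate controls were vehicle for no effect and reference inhibitor for full effect; nearly all actives have a fitted effect of over 55% in size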
# Target sequence (P08659 whole entry, looked up): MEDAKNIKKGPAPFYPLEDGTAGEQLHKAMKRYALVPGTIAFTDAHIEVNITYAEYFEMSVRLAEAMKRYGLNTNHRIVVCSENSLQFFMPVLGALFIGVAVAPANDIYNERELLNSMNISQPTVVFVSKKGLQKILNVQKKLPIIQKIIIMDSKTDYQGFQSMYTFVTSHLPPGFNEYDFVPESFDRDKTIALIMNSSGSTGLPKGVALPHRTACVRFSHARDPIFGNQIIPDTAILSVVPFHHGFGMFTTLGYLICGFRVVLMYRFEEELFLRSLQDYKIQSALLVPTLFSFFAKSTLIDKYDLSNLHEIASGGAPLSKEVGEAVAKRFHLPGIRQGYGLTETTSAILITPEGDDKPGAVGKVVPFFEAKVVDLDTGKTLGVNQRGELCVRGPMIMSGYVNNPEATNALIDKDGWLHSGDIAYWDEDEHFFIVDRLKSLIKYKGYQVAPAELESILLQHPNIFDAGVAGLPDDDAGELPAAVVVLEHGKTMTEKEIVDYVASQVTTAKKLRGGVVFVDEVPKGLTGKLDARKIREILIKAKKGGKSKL
#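 Purified P. pyralis luciferase, 10 nM final, with Km-level 10 uM D-luciferin and 10 uM ATP in 50 mM Tris acetate pH 7.5, 10 mM Mg acetate, 0.01% Tween-20, 0.05% BSA; 6-point qHTS titration about 60 µM downward; luminescence read.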
# ELG1 genotoxic: genotoxicity induction in ELG1-luciferase HEK293T cells; AID 504466; HEK293T ELG1-luciferase reporter, luminescence, 16 h; 330,000 compounds, 1.3% hits; Potency, µM (series often up to 46 µM), inactives show at the top dose activity change, positive = activation, most hits filed as activators; further: % of control where 0% means no effect; nearly all actives have a fitted effect of over 60% in size
#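 Genotoxicity was scored as increased ELG1-luciferase reporter signal, measured by ONE-Glo luminescence (30 min, room temperature). Compound or vehicle exposure of the HEK293T reporter cells lasted 16 hr at 37°C.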
# SMN2 splice up: increases expression of the SMN2 splice variant; Potency, µM (doses to about 46.1 µM), inactives show at the top dose activity change, positive = activation, most hits filed as activators; 210,000 compounds, 2.8% hits; HEK293 SMN2-luciferase splicing reporter, luminescence, 30-36 h; further: % of control where 0% means no effect; nearly all actives have a fitted effect of over 55% in size
#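 HEK293 cells carry an SMN2 minigene-luciferase reporter in which exon 7 inclusion puts luciferase in frame. Cells were seeded at 2000 cells/well, attached for 10-12 hours, then exposed to compounds for 30-36 hours at 37C before ONE-Glo luminescence.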
# KinaseGlo FLuc: blocks Kinase-Glo luciferase, a counter-screen artifact; Kinase-Glo luciferase, ATP luminescence, 8 min; Potency, µM (top dose mostly 38.3 µM), inactives show at the top dose activity change, negative = inhibition, hits mostly inhibitors; 200,000 compounds, 0.28% hits; further: on the % scale 0 is the no-effect control and ±100 the full control effect; nearly all actives have a fitted effect of over 60% in size
#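 Compound is pinned into ATP-containing buffer (10 uM ATP, imidazole pH 7.2, 7 mM MgCl2). Kinase-Glo luciferase reagent is then added. Light output is recorded following an 8-min room-temperature incubation.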
# NPC1 promoter act: NPC1 promoter activation; Huh7 NPC1 promoter luciferase reporter, 24 h; Potency, µM (doses to about 9.22 µM), for the others: at the highest dose activation, actives largely listed as activators; 320,000 compounds, 2.4% hits; AID 485313; further: % of control where 0% means no effect; nearly all actives have a fitted effect of over 60% in size
#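 Luciferase expression driven by the NPC1 promoter was measured in stably transfected Huh7 cells after a 24 h compound incubation, using a luciferase reagent and a luminescence read.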
# Rab9 promoter act: Rab9 promoter activation | Huh7 Rab9 promoter-luciferase reporter, luminescence, 24 h | Potency, µM (series often up to 9.22 µM), for inactives: top-dose activation, negative = inhibition, hits mostly activators | 320,000 compounds, 2.8% hits; further: % of control where 0% means no effect; nearly all actives have a fitted effect of over 60% in size
#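 Luminescence from Amplite-detected luciferase (10 minutes, ambient) reports Rab9 promoter activation. Before that, stable Rab9-luciferase Huh7 cells (1500/well, reduced-serum OP-MEM I plus 10% FBS) were exposed to compound for 24 hours at 37C.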
# Starred values were filed as active, the others as inactive; ? = inconclusive; nt = not tested or not shown; [ ] = another dose, or the depositor's remark. The call rests on the fitted dose curve; in most records, active means well fitted curve in the direction sought with a large enough effect; inconclusive means small, poorly fitted or top-dose-only effect, or another doubt; inactive means no such curve, though single readings can be large; an effect the other way counts as inactive or inconclusive. Potency means the concentration at half of the fitted maximal effect.
SMILES,FLuc counter,ELG1 genotoxic,SMN2 splice up,KinaseGlo FLuc,NPC1 promoter act,Rab9 promoter act
CCOC(=O)c1ccc(S(=O)(=O)NNC(=O)c2cccc(N(C)C)c2)cc1,19µM*,0%,15%,6%,5%,18%
CCc1nnc(NC(=O)C=C(C)C)s1,?,?,10µM*,2%,?,?
Cc1cc(C)cc(NC(=O)CCc2nc3sc4c(c3c(=O)[nH]2)CCCC4)c1,5%,0.73µM*,nt,nt,-10%,-26%
CCN1CCN(Cc2c(O)ccc3c2O/C(=C\c2ccccc2)C3=O)CC1,-1%,-6%,4%,0%,-3%,-3%
CCCCNC(=O)/C(C#N)=C/c1cccnc1,1%,13%,5µM*,0%,4%,3%
N#CC1=C(N)Oc2n[nH]c(-c3ccccc3)c2C1c1cccnc1 (stereo not given),5%,0%,3.5µM*,-3%,3%,13%
Cc1cc(-c2cc(C(=O)NCc3ccccc3)on2)nc(S(C)(=O)=O)n1,-2%,15%,nt,nt,1%,-10%
O=C(NCCc1ccc(Cl)cc1)c1ccc2nc[nH]c2c1,?,2%,26%,-2%,17%,22%
CCCCC(=O)NC(=S)Nc1cccc(NC(=O)c2ccco2)c1,-3%,-1%,10%,4%,0%,2%
CC(=O)N1CCCc2cc(S(=O)(=O)N(C)CC(=O)Nc3ccc(F)c(Cl)c3)ccc21,-7%,nt,nt,nt,nt,nt
Cc1ccc(N/C=C/C(=O)c2cccs2)cc1C,0.19µM*,?,2.2µM*,-18%,24%,3.5µM*
C=CCOc1ccc(/C(O)=C2/C(=O)C(=O)N(CCCn3ccnc3)C2c2cccs2)cc1 (stereo not given),15µM*,4%,3%,0%,25%,?
O=C(O)c1cccc(NS(=O)(=O)c2ccc(C3CCCCC3)cc2)c1,27µM*,2%,17%,2%,-4%,-3%
O=C1ON=C(c2ccc(Cl)cc2)/C1=C/c1ccc(O)cc1,11µM*,?,0%,1%,-5%,-10%
CN(C)/C=N/c1c(C#N)cnn1-c1nc2ccccc2s1,-8%,13%,-10%,-3%,0.11µM*,0.13µM*
COC(=O)c1cc(NC(=O)c2cc3c(-c4ccccc4F)nn(C)c3s2)cc(C(=O)OC)c1,1%,nt,1%,nt,nt,nt
Cn1cc(CNCc2ccc(OC(F)(F)F)cc2)c(-c2ccc3c(c2)OCCO3)n1,1%,-1%,nt,0%,-27%,-47%
COc1ccc(-n2c(C)cc(C(=O)Cn3nnc4ccccc4c3=O)c2C)cc1,12µM*,-2%,-3%,0%,23%,?
CN1CCC(CNC(=O)Nc2csc3ccccc23)CC1,-4%,4%,nt,nt,1%,1%
CN(C(=O)CSc1nc(-c2ccccc2)no1)c1ccc(F)cc1,-6%,nt,nt,nt,nt,nt
C=CCn1c(SCC(=O)NNC(=S)Nc2ccccc2)nnc1-c1ccccc1,-1%,4%,nt,nt,-6%,-1%
CC(C)[C@H](NC(=O)c1ccccc1F)C(=O)NCc1ccc(S(N)(=O)=O)cc1,3%,?,nt,nt,2%,4%
COc1cccc(N(CC(=O)N/N=C(\C)c2cccs2)S(C)(=O)=O)c1,6%,-1%,22%,1%,-2%,-1%
Cc1cc(Cl)ccc1OCCCC(=O)NNC(=O)c1ccncc1,?,-1%,nt,nt,-2%,2%
O=C(O)CSc1nc2ccccc2s1,-16%,1%,nt,nt,-2%,0%
SMILES,FLuc counter,ELG1 genotoxic,SMN2 splice up,KinaseGlo FLuc,NPC1 promoter act,Rab9 promoter act
CCCC(=O)Nc1ccc(Br)cn1,-4%,-7%,23%,-2%,0%,24%
O=C(COC(=O)c1cc2ccccc2o1)c1ccccc1,6µM*,?,-7%,-8%,-2%,-2%
O=C(Nc1cccn(Cc2c(Cl)cccc2Cl)c1=O)C1CC1,-12%,-12%,-10%,-1%,-4%,2%
Cc1nn(-c2ccccc2)c(C)c1/C=N\NS(=O)(=O)c1ccc(Cl)cc1,1%,1%,2%,18%,1%,-1%
CCOC(=O)c1[nH]c(C)c(CCC(=O)N2CCN(c3cccc(C)c3C)CC2)c1C,7%,nt,nt,nt,nt,nt
CCOC(=O)c1cc(-c2ccccc2)n(-c2cccc(C(=O)N(CC)c3ccccc3)c2)c1C,-14%,nt,nt,nt,nt,nt
COCCn1c(C)cc(C2=NNC(=Nc3ccc(OC)cc3)SC2)c1C,?,-2%,11%,-4%,-2%,?
Cc1ccc(C(=O)N/N=C2\CCc3ccccc32)c(C)c1,4.8µM*,2.3µM*,0.79µM*,0%,?,2.2µM*
Clc1ccccc1Nc1nc(-c2cccnc2)cs1,1.7µM*,?,2.8µM*,-22%,3.2µM*,0.71µM*
COc1ccc(-c2cc(NCc3ccc(C)cc3)n3cnnc3n2)cc1,-6%,nt,-4%,nt,nt,nt
O/N=C/c1ccc(OCc2ccccc2F)c(Cl)c1,2.7µM*,5.2µM*,7.9µM*,-4%,?,1.6µM*
COc1ccc(C(=O)Nc2nc(-c3ccccc3)c(C(C)=O)s2)c(OC)c1,0.85µM*,?,1%,2%,25%,?
c1ccc(-c2n[nH]c(-c3ccccc3)c2-c2nc3ccccc3[nH]2)cc1,-2%,-4%,-17%,-1%,-7%,-6%
COc1ccc(N=Cc2sc3ccccc3c2Cl)cc1,4.8µM*,10%,1%,1%,28%,4%
Cc1ncsc1C(=O)Nc1nc2c(s1)CCCC2,7.6µM*,?,11µM*,6.3µM*,2.5µM*,1µM*
NS(=O)(=O)c1cccc(NC(=O)CCSc2ccccc2Cl)c1,17µM*,?,?,-4%,?,?
CC(=O)N1CCc2cc(N=NC3=C(O)CCCC3=O)ccc21,15µM*,?,171%,-13%,?,3.5µM*
Cc1ccc(NC(=S)Nc2ccccn2)cc1C,17µM*,16%,nt,nt,18%,?
O=C(CC1Nc2ccccc2NC1=O)c1ccccc1 (stereo not given),3µM*,9.2µM*,13µM*,?,?,2.5µM*
Cc1ccc(NC(=O)NN2CCN(C)CC2)cc1C,3%,5%,nt,nt,-2%,7%
CCCCCOc1ccc(/C=C/c2c([N+](=O)[O-])c(=O)n(C)c(=O)n2C)cc1,6%,-8%,nt,nt,-5%,-5%
O=C(CNC(=O)c1ccccc1F)OCCCOC(=O)CNC(=O)c1ccccc1F,-2%,0%,nt,nt,-1%,11%
COc1cc(OC)cc(C(=O)Nc2ccc(C(=O)Nc3ccccc3OC)cc2)c1,nt,-11%,nt,nt,nt,nt
